Data: PubChem BioAssay (NCI)
Several values for one entry are separate records, joined by “and”; a condition that tells them apart may be missing. Equal entries are not always repeated. About 79,000 compounds went through this panel and 15% of them were active in at least one assay; those are over-represented in the sample as a whole. Values without a mark were called inactive. Activity calls are given as the source filed them. No stated cut-off is given here; in the data, active means growth inhibition above about 70%; inactive means the rest.

Columns and labels:
[1] = NCI Yeast Anticancer Drug Screen. Data for the rad50 strain (AID 155);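 further: 0% = growth of vehicle-only cultures of the same strain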; conditions: S. cerevisiae rad50 strain growth inhibition, hits give high values; at 50.0 µM unless noted
In short: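 Compounds were tested on a yeast strain with an engineered DNA damage repair alteration; the reported value is growth inhibition normalised to vehicle treatment.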

[2] = NCI Yeast Anticancer Drug Screen. Data for the mec2-1 strain (AID 157); conditions: S. cerevisiae mec2-1 strain, hits give high values; at 50.0 µM unless noted
In short: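 Vehicle-treated cultures served as reference for growth inhibition of compound-exposed mec2-1 yeast.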

[3] = NCI Yeast Anticancer Drug Screen. Data for the sgs1 mgt1 strain (AID 161);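 further: 0% = growth of cultures given vehicle only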; conditions: S. cerevisiae sgs1 mgt1 strain, hits give high values; at 50.0 µM unless noted
In short: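 Inhibition of yeast growth, normalised to vehicle-treated controls, is reported for a strain bearing genetic alterations in DNA damage repair.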

[4] = NCI Yeast Anticancer Drug Screen. Data for the cln2 rad14 strain (AID 165);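 further: 0% = growth equal to vehicle treated cultures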; conditions: S. cerevisiae cln2 rad14 strain, hits give high values; at 50.0 µM unless noted
In short: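 Each compound was tested on cln2 rad14 yeast. Inhibition of growth was calculated against vehicle-exposed controls.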

[5] = NCI Yeast Anticancer Drug Screen. Data for the bub3 strain (AID 167); conditions: S. cerevisiae bub3 mutant strain, hits give high values; at 50.0 µM unless noted
In short: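 Growth of a checkpoint-deficient yeast mutant is measured after compound exposure. Values represent inhibition relative to vehicle.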

[6] = NCI Yeast Anticancer Drug Screen. Data for the mlh1 rad18 strain (AID 175); conditions: S. cerevisiae mlh1 rad18 strain growth inhibition, hits give high values; at 50.0 µM unless noted
In short: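 Vehicle-treated cultures served as the reference for growth inhibition in a yeast strain carrying DNA damage repair alterations exposed to each compound.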

CCC(O)(c1ccccc1)C(O)(CC)c1ccccc1 (stereo not drawn)
growth inhibition [1]: 15.8%
growth inhibition [2]: 8.9%
growth inhibition [3]: -2.05%
growth inhibition [4]: 22.8%
growth inhibition [5]: -13%
growth inhibition [6]: 23.3%

CC(=O)c1c(C)cc2cc(C)cc(O)c2c1O
growth inhibition [1]: 30.9%
growth inhibition [2]: 17.9%
growth inhibition [3]: 1.4%
growth inhibition [4]: 0.6%
growth inhibition [5]: 0.4%
growth inhibition [6]: 29.9%

OCC1OC(n2cnc3c2NC=NC[C@H]3O)C(O)C1O (stereo partly drawn)
growth inhibition [1]: 32.4%
growth inhibition [2]: -3.8%
growth inhibition [3]: 25.4%
growth inhibition [4]: -7.55%
growth inhibition [5]: 6.25%
growth inhibition [6]: 25.8%

O=C(O)c1ccccc1SSc1ccccc1C(=O)O
growth inhibition [1]: 10.2% and -7.05%
growth inhibition [2]: 16.4% and -6.5%
growth inhibition [3]: -6.6% and 3.3%
growth inhibition [4]: 4% and -26.9%
growth inhibition [5]: 9% and -0.65%
growth inhibition [6]: 7.85% and 9.6%

CC(C)(C)C(=O)Oc1ccc([N+](=O)[O-])cc1
growth inhibition [1]: 2.15%
growth inhibition [2]: -0.35%
growth inhibition [3]: -7.55%
growth inhibition [4]: -30.4%
growth inhibition [5]: -33.1%
growth inhibition [6]: 10.2%

CCOC(=O)Nc1ccccc1OCC
growth inhibition [1]: -10.6%
growth inhibition [2]: 2%
growth inhibition [3]: -4.3%
growth inhibition [4]: -90%
growth inhibition [5]: 6.2%
growth inhibition [6]: -3.45%

COCC(Br)C(OC)OC (stereo not drawn)
growth inhibition [1]: 37.5%
growth inhibition [2]: 9.1%
growth inhibition [3]: 58.9%
growth inhibition [4]: -1.05%
growth inhibition [5]: 5.75%
growth inhibition [6]: 68.3%

COC(=O)CCn1cnc2c(SC)ncnc21
growth inhibition [1]: -27.2%
growth inhibition [2]: 16.2%
growth inhibition [3]: -44%
growth inhibition [4]: 21.5%
growth inhibition [5]: 19.2%
growth inhibition [6]: -12.7%

COc1ccccc1/C=C1\SC(=S)NC1=O
growth inhibition [1]: -44.6%
growth inhibition [2]: -36.9%
growth inhibition [3]: -38.2%
growth inhibition [4]: -14.6%
growth inhibition [5]: -17.8%
growth inhibition [6]: -40.1%

O=C1OCC=C1Sc1ccccc1
growth inhibition [1]: -1.7%
growth inhibition [2]: -8.05%
growth inhibition [3]: -13.4%
growth inhibition [4]: -7.7%
growth inhibition [5]: -2.4%
growth inhibition [6]: -8.8%

O=C(/C=C/c1ccc(-c2ccccc2)cc1)c1ccccc1
growth inhibition [1]: -16.7%
growth inhibition [2]: -24.8%
growth inhibition [3]: 7.75%
growth inhibition [4]: -3.3%
growth inhibition [5]: -20.6%
growth inhibition [6]: -17.6%

CN1c2ccccc2N(C)C23N(C)c4ccccc4N(C)C12N(C)c1ccccc1N3C (stereo not drawn)
growth inhibition [1]: -33%
growth inhibition [2]: 1.8%
growth inhibition [3]: -67.4%
growth inhibition [4]: 18.7%
growth inhibition [5]: -22.1%
growth inhibition [6]: -20.9%

COc1ccccc1C(O)C(C)C (stereo not drawn)
growth inhibition [1]: -17.6%
growth inhibition [2]: -11.3%
growth inhibition [3]: 3.9%
growth inhibition [4]: -15.8%
growth inhibition [5]: -5.25%
growth inhibition [6]: -24.1%

CC(=O)OCCOc1ccc2c(c1)OCO2
growth inhibition [1]: 3.2%
growth inhibition [2]: -1.2%
growth inhibition [3]: 4.95%
growth inhibition [4]: -23.6%
growth inhibition [5]: -1.75%
growth inhibition [6]: 30.7%

Cc1[nH]c(N)nc(=S)c1CCCNc1ccccc1
growth inhibition [1]: 6.45%
growth inhibition [2]: 2.1%
growth inhibition [3]: 6.8%
growth inhibition [4]: -9.15%
growth inhibition [5]: -32.3%
growth inhibition [6]: 26.2%

Cc1cnc2ccccc2n1 (tested in a mixture with another compound)
growth inhibition [1]: -1.5%
growth inhibition [2]: 4.35%
growth inhibition [3]: -5.25%
growth inhibition [4]: 8%
growth inhibition [5]: -2.1%
growth inhibition [6]: 24.8%

C=C(C)C(=O)Oc1ccccc1/C=C/C(=O)CCCCCC
growth inhibition [1]: -8.45%
growth inhibition [2]: -14.1%
growth inhibition [3]: -20.4%
growth inhibition [4]: -9.1%
growth inhibition [5]: -11%
growth inhibition [6]: 4.4%

CC(=O)OC1CCC2(C)C(CCC3(C)C2C(=O)C=C2C4CC(C)(C(=O)O)CCC4(C)CCC23C)C1(C)C (stereo not drawn)
growth inhibition [1]: -3.8%
growth inhibition [2]: -9.5%
growth inhibition [3]: -13%
growth inhibition [4]: -4.25%
growth inhibition [5]: -5.75%
growth inhibition [6]: -8.5%

O=C(N/N=C/c1ccc(Cl)cc1)c1cccc([N+](=O)[O-])c1
growth inhibition [1]: -1.5%
growth inhibition [2]: 7.7%
growth inhibition [3]: -3.6%
growth inhibition [4]: 4.25%
growth inhibition [5]: 8.35%
growth inhibition [6]: -5.7%

COC(=O)c1ccc(N=NN(C)CN=[N+]=[N-])cc1
growth inhibition [1]: 13.3%
growth inhibition [2]: 19.7%
growth inhibition [3]: 21.2%
growth inhibition [4]: -21.3%
growth inhibition [5]: 11.3%
growth inhibition [6]: 3.15%

Cc1cn(C2CC(OP(=O)(O)OCC3OC(n4ccc(N)nc4=O)C(O)C3O)C(CO)O2)c(=O)[nH]c1=O (stereo not drawn)
growth inhibition [1]: 7.55%
growth inhibition [2]: 1.5%
growth inhibition [3]: 8.15%
growth inhibition [4]: 13.7%
growth inhibition [5]: -23.6%
growth inhibition [6]: -74.2%

O=C(C/C(CCC(=O)N(Cc1ccccc1)Cc1ccccc1)=N/Nc1ccc([N+](=O)[O-])cc1[N+](=O)[O-])c1ccccc1
growth inhibition [1]: 42.9%
growth inhibition [2]: 29.9%
growth inhibition [3]: 60%
growth inhibition [4]: 41.6%
growth inhibition [5]: 1.05%
growth inhibition [6]: 61.8%

CC(=O)OC[C@@]12C[C@H]3C(=O)C(C)(C)C[C@H]3[C@]1(C)[C@@H](OC(C)=O)[C@]1(O)[C@H]([C@@H](OC(=O)c3ccccc3)[C@@H](C)[C@H]1OC(C)=O)[C@H]2OC(C)=O
growth inhibition [1]: -13.6%
growth inhibition [2]: -26.9%
growth inhibition [3]: 3.25%
growth inhibition [4]: -3.25%
growth inhibition [5]: 10.8%
growth inhibition [6]: -3.15%

CC(CCCCCOC(=O)Nc1ccccc1)OC(=O)Nc1ccccc1 (stereo not drawn)
growth inhibition [1]: 6.2%
growth inhibition [2]: -12.3%
growth inhibition [3]: -3.1%
growth inhibition [4]: 0.75%
growth inhibition [5]: 1.15%
growth inhibition [6]: 2.6%

CC(=O)OC[C@H](O)[C@@]1(O)CC[C@H]2[C@@H]3CCC4=CC(=O)C=C[C@]4(C)[C@H]3[C@@H](O)C[C@@]21C
growth inhibition [1]: 33.2%
growth inhibition [2]: 14.9%
growth inhibition [3]: 23.9%
growth inhibition [4]: 1.15%
growth inhibition [5]: 41.6%
growth inhibition [6]: 27%

CC1C2=C(CC(C)(C)CC2=O)NC2=C1C(=O)CC(C)(C)C2
growth inhibition [1]: -7.3%
growth inhibition [2]: -26.1%
growth inhibition [3]: -8.55%
growth inhibition [4]: -9.85%
growth inhibition [5]: -7.4%
growth inhibition [6]: -3.4%

CCN(CC)CCCCCCNc1cc(O)cc2cccnc12
growth inhibition [1]: 18.5%
growth inhibition [2]: 30.8%
growth inhibition [3]: 44%
growth inhibition [4]: 8.45%
growth inhibition [5]: 11.4%
growth inhibition [6]: 14.4%

Oc1ccc(-c2c3ccccc3c(-c3ccc(O)cc3)c3ccccc23)cc1
growth inhibition [1]: -0.85%
growth inhibition [2]: -9.6%
growth inhibition [3]: -31.6%
growth inhibition [4]: -7.2%
growth inhibition [5]: -9.15%
growth inhibition [6]: 1.15%

O=C1/C(=N\[O-])C(S(=O)(=O)[O-])=Cc2cc(S(=O)(=O)[O-])cc(O)c21.O=C1/C(=N\[O-])C(S(=O)(=O)[O-])=Cc2cc(S(=O)(=O)[O-])cc(O)c21.[Cu+2]
growth inhibition [1]: -1.8%
growth inhibition [2]: 8.1%
growth inhibition [3]: -0.65%
growth inhibition [4]: -11.7%
growth inhibition [5]: -2.4%
growth inhibition [6]: -19.5%

COc1cc2cnc(-c3ccccc3)c(O)c2cc1OC
growth inhibition [1]: 12.3%
growth inhibition [2]: -5.25%
growth inhibition [3]: 12%
growth inhibition [4]: 1.3%
growth inhibition [5]: 40.1%
growth inhibition [6]: -6.55%

C#CCC(C(=O)OC)N(CC)CC (stereo not drawn)
growth inhibition [1]: 25.6%
growth inhibition [2]: -21.9%
growth inhibition [3]: 41.4%
growth inhibition [4]: 0.55%
growth inhibition [5]: 46.1%
growth inhibition [6]: 33.7%

c1cnc2c(c1)Oc1nc3ccccc3nc1S2
growth inhibition [1]: 2.25%
growth inhibition [2]: 6%
growth inhibition [3]: 3.9%
growth inhibition [4]: 35.9%
growth inhibition [5]: 8.9%
growth inhibition [6]: 23.1%

CS(=O)CCC1C(=O)OC(C(C)(C)C)N1C(=O)c1ccccc1 (stereo not drawn)
growth inhibition [1]: 8.25%
growth inhibition [2]: 3.65%
growth inhibition [3]: 4.55%
growth inhibition [4]: -12.3%
growth inhibition [5]: -0.85%
growth inhibition [6]: -0.4%

COc1cc(C2CC(C)(Nc3ccccc3)Oc3cc4c(cc32)OCO4)cc(OC)c1OC (stereo not drawn)
growth inhibition [1]: -6.35%
growth inhibition [2]: -13.7%
growth inhibition [3]: -3.55%
growth inhibition [4]: 4.95%
growth inhibition [5]: 4.1%
growth inhibition [6]: -14.2%

O=C(NCCCl)NC1C(O)OC(CO)C(O)C1O (stereo not drawn)
growth inhibition [1]: 93.2% (active)
growth inhibition [2]: 96% (active)
growth inhibition [3]: 93.8% (active)
growth inhibition [4]: 76.5% (active)
growth inhibition [5]: 96.8% (active)
growth inhibition [6]: 96.7% (active)

NC(=O)Nc1nc2ccccc2[nH]1
growth inhibition [1]: -26.2%
growth inhibition [2]: -21.6%
growth inhibition [3]: -11.7%
growth inhibition [4]: -0.3%
growth inhibition [5]: -7.7%
growth inhibition [6]: 3.4%

O=C(/C=C/c1ccccc1)c1ccc(I)cc1
growth inhibition [1]: 11.7%
growth inhibition [2]: -1.25%
growth inhibition [3]: 9.6%
growth inhibition [4]: -8.2%
growth inhibition [5]: 5.25%
growth inhibition [6]: 1.5%

Cc1nn(C(C)C(=O)N(C)C)c(Br)c1Br (stereo not drawn)
growth inhibition [1]: 2.05%
growth inhibition [2]: 4.7%
growth inhibition [3]: 0.75%
growth inhibition [4]: -30.4%
growth inhibition [5]: -25.7%
growth inhibition [6]: 3.15%
